Bioassay records deposited in PubChem by several laboratories.
Hits are enriched below; roughly 1.9% of the tested compounds scored in any of these assays.
EP2 modulator: EP2 receptor modulators, cAMP readout, primary screen, cell-based, HTRF cAMP, PGE2 stimulation | Prostaglandin E2 receptor EP2 subtype (Homo sapiens), P43116 | EP2-expressing cells, cAMP HTRF FRET, PGE2 co-stimulation | induction, % at 25 µM | actives 0.83% (n = 260,000);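 active = compounds whose cAMP rise, as percent of the full-agonist control response, exceeds 60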;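 also: rat C6 glioma line stably carrying human EP2 under a CMV promoter; the protocol text gives 20 µM as final concentration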
PGE2 EP2 inh: human EP2 receptor antagonists, primary screen, TR-FRET cAMP, C6 glioma cells | Prostaglandin E2 receptor EP2 subtype (Homo sapiens), P43116 | C6 glioma cells expressing human EP2; cells stimulated with saturating PGE2 | inhibition, % at 25 µM | actives 0.52% (n = 260,000);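 active = percent inhibition above 40 after rounding to a whole number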;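 also: rat C6 glioma host cells with rolipram phosphodiesterase inhibitor present; the protocol text gives 20 µM as final concentration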
S1P3 antag: S1P3 receptor antagonists, primary screen, cell-based. Sphingosine 1-phosphate receptor 3 (Homo sapiens), Q99500. CHO S1P3 NFAT-BLA reporter, FRET fluorescence, antagonist mode. inhibition, % at 4.98 µM. actives 0.27% (n = 170,000). AID 485, 2006;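 active = inhibition above the plate cutoff, the mean inhibition of test wells on that plate plus 3 SD, cut at about 28% in these data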;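 also: cells challenged with S1P at its EC80 of 0.8 µM; blue over green emission ratio from cleaved BLA substrate after 4 h stimulation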
Target sequence (Q99500 whole entry, looked up): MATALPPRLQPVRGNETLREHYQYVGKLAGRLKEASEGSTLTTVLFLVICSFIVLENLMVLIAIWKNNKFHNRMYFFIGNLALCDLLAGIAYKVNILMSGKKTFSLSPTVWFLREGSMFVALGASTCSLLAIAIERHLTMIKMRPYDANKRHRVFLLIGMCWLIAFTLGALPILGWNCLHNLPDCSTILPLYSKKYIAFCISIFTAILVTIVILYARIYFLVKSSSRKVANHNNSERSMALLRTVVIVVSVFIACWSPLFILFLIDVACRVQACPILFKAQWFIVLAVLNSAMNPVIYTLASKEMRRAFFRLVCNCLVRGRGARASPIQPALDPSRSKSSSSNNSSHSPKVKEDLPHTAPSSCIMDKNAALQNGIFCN
S1P4 ag: S1P4 receptor agonists, primary screen, cell-based | activation, % at 4.98 µM | actives 0.35% (n = 220,000) | S1P4-expressing cell line, agonist reporter assay; in the data active = activation above about 11%
Pf gametocyte: late stage P. falciparum gametocyte viability inhibitors, primary screen, ATP luminescence, HTS | P. falciparum stage V gametocytes, 24 h | actives 0.065% (n = 150,000) | inhibition, % at 10.9 µM;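 active = inhibition above the mean plus 3 SD of compounds within the control limits, set per campaign, cut at about 38% in these data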
S1P4 antag: S1P4 receptor antagonists, primary screen, cell-based; S1P4-expressing cells, antagonist mode, reporter read-out; inhibition, % at 4.98 µM; actives 0.26% (n = 220,000); in the data active = inhibition above about 29%
Numbers stand for hits; n = inactive; x = not tested or not shown; ! = a repeat was not active.

SMILES | EP2 modulator | PGE2 EP2 inh | S1P3 antag | S1P4 ag | Pf gametocyte | S1P4 antag
CCn1nc(C)c(/C=N/NC(=S)Nc2ccc(Cl)cc2Cl)c1C | n | n | n | n | n | n
O=C(CSc1nnc(-c2ccccc2O)o1)Oc1ccc(Br)cc1 | n | n | x | n | n | n
CCOC(=O)CC(=O)CSc1nc2c(C)c(C)ccc2cc1C | 66! | n | x | n | x | n
O=C(C1=C(O)C(=O)N(Cc2ccco2)C1c1cccnc1)c1cc2ccccc2o1 (stereo not drawn) | n | 47 | n | n | x | n
O=C(N/N=C/c1cn(Cc2ccccc2)c2ccccc12)c1cccnc1 | n | n | 28 | n | n | n
CC(=O)NC1(c2ccc(F)cc2)CCN(Cc2cccc(Oc3ncccn3)c2)CC1 | n | n | x | x | x | x
OC[C@@H]1O[C@H](n2cnc3c(/C=C(\O)c4ccccc4)ncnc32)[C@H](O)[C@H]1O | n | 45.0 | x | x | x | x
Oc1ccc(Cl)cc1/C=C/c1ccc2cccc(O)c2n1 | n | n | n | n | n | n
CC1(C)CC(=O)C2=C(C1)Nc1ncnn1C2c1cccc(Cl)c1Cl (stereo not drawn) | n | n | x | x | x | x
COc1ccc(CCNC(=O)c2ccc(-c3ccccc3Cl)o2)cc1OC | n | 62 | x | x | x | x
CC(=O)c1cccc(NC(=O)c2ccc(-c3ccccc3[N+](=O)[O-])o2)c1 | n | 47 | n | n | n | n
CCc1cc2cccc(C)c2nc1SCC(=O)Nc1cc(OC)ccc1OC | 63 | n | x | x | x | x
Cc1nc(=S)c2ccccc2[nH]1 | n | n | x | n | x | n
CS(=O)(=O)c1ccc(C(=O)Nc2ccc(N3CCOCC3)cc2)c(Cl)c1 | n | n | n | n | x | n
COc1ccc(OC)c(NC(=O)CSc2nc(C3CCCCC3)nc3ccccc23)c1 | 61 | n | x | x | x | x
COc1ccccc1CN(C(=O)c1ccco1)C(C(=O)NC1CCCCC1)c1ccc(C)o1 (stereo not drawn) | n | n | x | x | x | x
Cc1oc(-c2cccc(Cl)c2)nc1CN1CCC(C(=O)NCCCN2CCCC2=O)CC1 | n | n | n | n | x | n
c1ccc(C[n+]2ccc(-c3c[nH]c4ccccc34)cc2)cc1 | n | n | x | x | x | x
CCc1cc2c(C)ccc(C)c2nc1SCC(=O)OC | 87 | n | x | x | x | x
O=C(CSc1nc(-c2cccs2)cc(C(F)(F)F)n1)NCCc1ccccc1 | n | n | x | x | x | x
COc1ccc(NC(=O)Cn2nnc3c(cnn3-c3ccccc3)c2=O)c(OC)c1 | n | n | x | x | x | x
CCn1ncc(Br)c1C(=O)Nc1ccccc1OC | 63 | n | n | n | n | n
Cc1c(N2CCCC2)cc2c(c1NC(=O)c1ccccc1Cl)C(C)(C)CC2(C)C | n | 47! | n | n | x | n
COC(=O)c1c(NC(=O)c2ccco2)sc2c1C(C(=O)OC)CC2 (stereo not drawn) | n | n | 54 | n | x | n
C[C@@H]1OC(O[C@H]2[C@H](OC(=O)[C@]34CCC(C)(C)CC3C3=CCC5[C@@]6(C)CC[C@H](OC7O[C@@H](C)[C@H](O[C@@H]8OC[C@@H](O)[C@H](O)[C@H]8O)[C@@H](O)[C@H]7O)C(C)(C)C6CC[C@@]5(C)[C@]3(C)CC4O)OC[C@H](O)[C@H]2O)[C@H](O)[C@H](O)[C@H]1O[C@@H]1O[C@H](CO)[C@@H](O)[C@H](O)[C@H]1O (stereo partly drawn) | n | 108 | x | x | x | x
SMILES | EP2 modulator | PGE2 EP2 inh | S1P3 antag | S1P4 ag | Pf gametocyte | S1P4 antag
O=C(CSc1nnc(-c2ccco2)o1)Nc1ccc(OCc2ccccc2)cc1 | n | n | x | x | x | x
CC1CCc2c(sc3nc(SCC(=O)NCc4ccco4)nc(N)c23)C1 (stereo not drawn) | n | n | 92 | n | n | n
O=C(Nc1ccc2c(c1)Cc1ccccc1-2)[C@@H]1[C@H](C(=O)O)[C@]2(Cl)C(Cl)=C(Cl)[C@@]1(Cl)C2(Cl)Cl | n | 42 | x | x | x | x
CN1CCN(S(=O)(=O)c2ccc(NC(=S)NC(=O)c3ccc(Cl)cc3)cc2)CC1 | n | x | x | 13 | n | n
CCN1CCN(c2ncnc3sc4c(c23)CCC4)CC1 | n | n | x | x | x | x
O=C(NCc1cccnc1)NC1(c2ccccc2)CC1 | n | n | 77 | n | x | n
Cc1ccc(Cl)cc1NC(C#N)c1ccccc1 (stereo not drawn) | 63 | n | n | n | n | n
Cc1ccc(C(=O)Nc2cc(Cl)ccc2N2CCCCC2)s1 | 62.4 | n | x | n | n | n
Cc1c(Cl)cccc1NC(=O)C[C@H]1Sc2ccccc2NC1=O | n | 60 | x | x | x | x
O=C(NCc1ccc2c(c1)OCO2)c1nnc(Cc2ccc(F)cc2)o1 | n | n | 106 | n | x | n
CCc1ccc2[nH]c(=O)c(C(c3nnnn3Cc3ccccc3)N3CCCc4ccccc43)cc2c1 (stereo not drawn) | 66 | n | x | x | x | x
CCC(C)(C)NC(=O)c1ccc2c(c1)N(CC(=O)OC)C(=O)C(C)(C)O2 | n | n | n | n | n | n
Cc1cccc(N2CC(C(=O)OCC(=O)c3ccc(OC(=O)c4cccs4)cc3)CC2=O)c1C (stereo not drawn) | n | 120 | x | n | n | n
Cn1nc(C(=O)NCc2ccc(F)cc2)c2ccccc2c1=O | n | n | 91 | n | n | n
CCOc1ccc2[nH]c(=O)c(CN(Cc3cccnc3)C(=O)c3ccccc3Cl)cc2c1 | n | 72.3 | x | x | x | x
CN1CCC(CC(O)c2ccc(NC(=O)c3ccc(=O)[nH]n3)cc2)CC1 (stereo not drawn) | n | n | x | x | x | x
O=C(Nc1ccccc1-c1ccccc1)c1cnccn1 | 66.1! | n | n | n | x | n
COc1ccccc1C1(O)CCCN(C(=O)COc2ccc3nsnc3c2)C1 (stereo not drawn) | n | 55 | x | x | x | x
CCN1CCN(C(=O)NC(C(=O)N[C@@H]2C(=O)N3[C@@H]2SC(C)(C)[C@@H]3C(=O)O)c2ccccc2)C(=O)C1=O (stereo partly drawn) | n | n | x | x | x | x
CCOc1ccc(C(=O)N(CC)Cc2cc3ccccc3[nH]c2=O)cc1 | n | n | x | x | x | x
Cc1ccc(C)n1-c1sc2c(c1C#N)CCC(C)C2 (stereo not drawn) | n | x | x | n | 38 | n
O=C(CSc1nnc(NC(=O)Cc2ccc(F)cc2)s1)NCc1ccco1 | n | n | n | n | n | n
CS(=O)(=O)N(CC(=O)NCC1CCCO1)C1CCCCC1 (stereo not drawn) | n | n | x | x | x | x
O=C(O)c1cccc(S(=O)(=O)Nc2ccccn2)c1 | n | 63 | x | x | x | x
Cc1ccc2occ(CN3CCc4c(nc(C)[nH]c4=O)C3)c(=O)c2c1 | n | n | x | x | x | x
COc1cccc(N2CCN(c3ncnc4c3[nH]c3ccccc34)CC2C)c1 (stereo not drawn) | n | n | x | n | x | n
C/C(N)=C(/C#N)C(=O)COC(=O)c1ccccc1Cc1ccccc1 | 63 | n | n | n | n | n
O=C(CSc1ncccn1)N1CCN(S(=O)(=O)c2ccccc2)CC1 | n | n | n | n | n | n
